Structures are written as SMILES. The campaign covered roughly 13,000 compounds. About 3,200 (25%) showed an effect of 50% or more. Some of the results follow.

This note sets out measurements from article PMC4552634, “A New Set of Chemical Starting Points with Plasmodium falciparum Transmission-Blocking Potential for Antimalarial Drug Discovery” (PLoS ONE, 2015).

The test relates to P. falciparum stage V gametocytes. On the set-up: BacTiter-Glo ATP luminescence viability of purified stage V gametocytes in 384-well plates, per cent inhibition versus DMSO. As to conditions: 48 h, 5 µM; inhibitor.
Regarding `CN(C(=O)/C=C/c1c(Cl)cccc1Cl)C1CCN(CCCCCNC(=O)/C=C/c2ccc(Cl)c(Cl)c2)CC1` [TCMDC-139995], the “% Inhibition” value is -22.04%. For the compound `O=C(c1ccc([N+](=O)[O-])o1)N1CCN(c2nc3c(Cl)cccc3s2)CC1` [TCMDC-124316], the “% Inhibition” value was 86.16%. To `Cc1sc(NC(=O)c2ccc([N+](=O)[O-])cc2Cl)c(C(N)=O)c1C` [TCMDC-125749] belongs -6.756%. With `O=C(Nc1ccc([N+](=O)[O-])cc1O)Nc1ccccc1Oc1ccccc1` [TCMDC-139010], the “% Inhibition” value amounted to -27.06%.

Regarding `CN(C)c1ccc(CN2CCCC(CNC(=O)c3ccc(-c4cccc(C(F)(F)F)c4)s3)C2)cc1` (stereo not drawn) [TCMDC-134324], the “% Inhibition” value was 98.4%. The figure for `O=c1cc(NCCCNC2CCCc3c2ccc2ccccc32)[nH]c2ccccc12` (stereo not drawn) [TCMDC-139366] is 0.6782%. The figure for `Cn1ccnc1CNC(=O)c1ccc(-c2cccc(-c3nc4cc(C(F)(F)F)ccc4[nH]3)c2)cc1` [TCMDC-132357] is 7.087%; for `COC(=O)c1ccc(CC(C)NCC(O)c2cccc(I)c2)cc1` (stereo not drawn) [TCMDC-131484] it is -10.65%; for `CN(C)Cc1ccc(-c2cc3c(-c4ccc(CN(C)C)cc4)ccnc3[nH]2)cc1` [TCMDC-132409] it is 78.19%.

In the case of `COc1ccc(Nc2nc(NC3CCCC3)cc(-c3ccc(OC)cc3)n2)cc1` [TCMDC-133468], the “% Inhibition” value is -75.14%. The figure for `O=C1OC2(CN1CC1CCN(Cc3ccc(-n4ccnc4)cc3)C1)c1ccccc1-c1ccccc12` (stereo not drawn) [TCMDC-136314] is 22.25%; for `COc1cc2nc(C)nc(Nc3ccc(Oc4ccccc4)cc3)c2cc1OC` [TCMDC-131940] it is 0.7535%; for `C[C@H](Nc1nc(C(Oc2ccccc2)c2ccccc2)nc2[nH]ncc12)c1ccccc1` (stereo partly drawn) [TCMDC-136553] it is 53.92%. The figure for `CC(C)(NCc1ncc[nH]1)c1nc(-c2ccc(Cl)c(O)c2)c(-c2ccncc2)[nH]1` [TCMDC-140686] is -7.541%. For the compound `Cc1cnc(NCC2CCCCC2)nc1N[C@@H](CC(C)C)C(=O)Nc1ccccc1` [TCMDC-134751], the “% Inhibition” value was determined as -31.13%.

Turning to `Cc1cccc(Nc2nc(N)c3ccccc3n2)c1.Cl` [TCMDC-123639], the “% Inhibition” value is on record as -2.53%. As for `Cc1ccc(Cc2cnc(CN3CCCCC3)c(O)c2)cc1` [TCMDC-125485], the “% Inhibition” value stood at 30.78%. To `COc1cccc2cc(C(=O)N[C@@H](CC(C)C)C(=O)N[C@H](/C=N/N3C(=O)CN(Cc4ccccc4)C3=O)CCc3ccccc3)oc12` [TCMDC-136198] belongs -10.77%; to `O=C(Nc1ccc(OC2CCN(Cc3ccc(F)cc3)C2)c(Cl)c1)c1ccco1` (stereo not drawn) [TCMDC-133761], 61.05%; to `COc1ccc(Cn2c(=O)[nH]c3cc(C(=O)NC4CCN(Cc5ccccc5)CC4)ccc3c2=O)cc1` [TCMDC-123588], -15.29%. To `CCCC(=O)Nc1ccc(OCCCN(Cc2ccccc2OC(F)(F)F)c2ccc(C#N)c(C(F)(F)F)c2)cc1` [TCMDC-135667] belongs 14.29%; to `O=C(NCc1ccc(Cl)cc1)c1ccc(C(=O)NCC2CCCN2CC2CCCCC2)cc1` (stereo not drawn) [TCMDC-136754], -3.385%; to `CCc1ccc(-n2c(NC(=O)c3ccccc3)nc3ccc(S(=O)(=O)NC(C)C(C)C)cc32)cc1` (stereo not drawn) [TCMDC-136236], 39.19%.

Take `Cc1nc(C)c(CC(=O)Nc2ccc(-c3cccc(-c4nc5c(C)cccc5[nH]4)c3)cc2)s1` [TCMDC-136998]: the “% Inhibition” value is recorded as 88.79%.

Turning to `N#Cc1cnc2cc(-c3cnc(CNCCN4CCOCC4)s3)ccc2c1Nc1ccc(Oc2ccccc2)cc1` [TCMDC-138611], the “% Inhibition” value is given as 2.275%. The figure for `O=C(N[C@@H](CC1CCCCC1)C(=O)NCCc1ccc(Cl)c(Cl)c1)c1ccc(O)c(-c2ccc(Cl)c(Cl)c2)c1` [TCMDC-140874] is 30.89%; for `CCOc1ccc(CN(CCc2ccc3c(c2)OCO3)Cc2cc(OC)ccc2O)cc1` [TCMDC-125607] it is 58.7%; for `CC(C)C(=O)NC(c1ccc(N(C)C)cc1)c1cc(Cl)c2cccnc2c1O` (stereo not drawn) [TCMDC-123643] it is 90.13%. To `CCOCCCn1c(=N)c(C(=O)NCc2ccc(OC)cc2)cc2c(=O)n3cccc(C)c3nc21` [TCMDC-125406] belongs 75.07%. To `COC(=O)c1cccc(CNCc2ccc(-c3ccc(-c4nc5cc(F)ccc5[nH]4)cc3)cc2)c1.O=C(O)C(F)(F)F` [TCMDC-132953] belongs 44.17%; to `O=S(=O)(Nc1ccc(CCN2CCC(N3CCCCC3)CC2)cc1)c1ccc(Cl)cc1` [TCMDC-134078], 45.94%; to `O=C(Nc1ccc(-c2nc3cc4ccccc4cc3[nH]2)cc1)c1cccc(Br)c1` [TCMDC-123806], -9.366%. As to `Cc1cccc(-c2nc(Nc3ccncc3)c3ccc([N+](=O)[O-])cc3n2)n1` [TCMDC-134702], the “% Inhibition” value is on record as 85.91%. The figure for `CCC(C)NC(=O)CN1CN(c2ccccc2)C2(CCN(C(=O)c3ccc4ccccc4c3)CC2)C1=O` (stereo not drawn) [TCMDC-125174] is -36.87%; for `O=C(Nc1ccc(OC2CCN(Cc3ccccc3)CC2)c(Cl)c1)c1ccsc1` [TCMDC-133989] it is 12.12%; for `FC(F)(F)c1cccc(CCNc2nccc(NCc3ccccc3Cl)n2)c1` [TCMDC-135109] it is 78.4%.

Turning to `O=c1cc(-c2ccc3ccccc3c2)[nH]c2ccccc12` [TCMDC-138937], the “% Inhibition” value is recorded as 4.967%. To `CN(C)CCCNC(=O)c1ccccc1Sc1ccccc1C#N` [TCMDC-137689] belongs -3.028%; to `N#Cc1ccc(CCNc2nccc(-c3cccc(CN4CCNCC4)c3)n2)cc1` [TCMDC-134845], 38.8%; to `Cc1cc(NCCC(=O)NCc2cccc(F)c2)nc(Nc2ccccc2)n1` [TCMDC-134730], 9.488%. To `Cc1ccc(F)c(OCC2CCCN(c3ccc(C(=O)NC4CC4)cn3)C2)c1` (stereo not drawn) [TCMDC-134035] belongs 18.85%; to `COc1ccc(/N=[N+](\[O-])c2ccccc2/[N+]([O-])=N/c2ccc(OC)cc2)cc1` [TCMDC-131243], -4.101%; to `Nc1c2c(nc3ccc(NC(=O)CCCc4ccccc4)cc13)CCCC2` [TCMDC-139057], 98.45%.

As for `O=C(/C=C/c1cc(C(F)(F)F)ccc1F)NC1CCC(CN2CCC(c3c[nH]c4ccccc34)CC2)CC1` (stereo not drawn) [TCMDC-139855], the “% Inhibition” value was determined as -4.527%. To `CC(C)(C)c1ccc(CN2CCC(NC(=O)c3ccc(-c4ccccc4Cl)s3)CC2)cc1` [TCMDC-134351] belongs 7.857%; to `O=C(Nc1ccc(OC(F)(F)F)cc1)NC1CCN(c2ccnc3ccccc23)C1` (stereo not drawn) [TCMDC-133583], -30.46%; to `COc1cccc(NC(=O)c2nc(N3CCN(c4ccncc4)CC3)ccc2Cl)c1` [TCMDC-135104], 27.68%. To `CCc1c(CCNCCCCCCNC(C)Cc2ccc3c(c2CC)OCO3)ccc(OC)c1OC` (stereo not drawn) [TCMDC-132052] belongs 111%. The figure for `CCCCCCCCS(=O)(=O)NCCCC1CCN(CCCCCNC(=O)C=Cc2ccc(Cl)c(Cl)c2)CC1` [TCMDC-139588] is 108.5%; for `COc1ccc(-c2cccc(NC(=O)c3cccc(C#N)c3)c2)cc1CN(C)CCN(C)C` [TCMDC-133339] it is 13.46%; for `COc1ccc2nc(N(CCCn3ccnc3)C(=O)C=Cc3cccs3)sc2c1` [TCMDC-124926] it is -10.06%.

Take `COc1cc(C)nc2ccc(NC(=O)c3cc([N+](=O)[O-])cc([N+](=O)[O-])c3)cc12` [TCMDC-139382]: the “% Inhibition” value is on record as 32.9%.

Take `N=C(N)c1cc(Br)cc(NC(=O)Nc2cc(Br)cc(C(=N)N)c2)c1` [TCMDC-124180]: the “% Inhibition” value is -21.96%. The figure for `CCOC(=O)CCc1cc(F)c(F)c(OC[C@H](O)CNC(C)(C)C(O)c2ccc3ccccc3c2)c1` (stereo partly drawn) [TCMDC-141731] is -25.49%; for `COc1ccc(CN2CCCN(Cc3cccc(NC(=O)c4ccc(-c5ccccc5)cc4)c3)CC2)cc1` [TCMDC-141839] it is 80.31%; for `N#Cc1ccccc1N1CCN(C2CCC(NC(=O)c3n[nH]c4cc(C(F)(F)F)ccc34)CC2)CC1` (stereo not drawn) [TCMDC-134100] it is -13.75%. To `Cc1cnc2ccc(NS(=O)(=O)c3sc4ccc(Cl)cc4c3C)cc2c1N1CCNCC1` [TCMDC-139547] belongs 29.85%; to `CC(C)n1ncc2c(C(=O)Nc3ccc(C#N)c(Cl)c3)cc(C3CC3)nc21` [TCMDC-125244], -17.87%; to `CN1CCC(c2c[nH]c3ccc(NC(=O)Nc4ccc(-c5ccncc5)cc4Cl)cc23)CC1` [TCMDC-139180], -1.977%. `CCNc1cc(C(=O)N[C@@H](Cc2ccccc2Cl)[C@H](O)CNC(C)CCCC(C)C)cc(N2CCCCS2(=O)=O)c1` (stereo partly drawn) [TCMDC-135224]: the “% Inhibition” value amounted to 92.78%.

For `O=C(NC1CCCCN(Cc2ccccc2O)C1)c1cccc(Cl)c1` (stereo not drawn) [TCMDC-141745], the “% Inhibition” value stood at 70.72%. To `COc1ccc(NC(=O)C2CCN(CCCCCNC(=O)/C=C/c3ccc(Cl)c(Cl)c3)CC2)cc1` [TCMDC-136128] belongs 80.86%; to `CCCN(Cc1nnc(-c2ccco2)o1)C(=O)C1CCCN(C(=O)c2ccc(Cl)cc2)C1` (stereo not drawn) [TCMDC-125334], -4.25%; to `CNC(=O)Cc1ccc(C(=O)Nc2cccc(-c3ccc(-c4nc5cccc(C)c5[nH]4)s3)c2)cc1` [TCMDC-137076], -37.06%. Consider `CCC(CC)n1c(C)cc2c3c(N)nc(N)nc3ccc21` [TCMDC-137283], for which the “% Inhibition” value turned out to be 15.6%.

Take `Fc1ccc2[nH]c(-c3cccc(-c4ccc(CNCc5cnn(-c6ccccc6)n5)cc4)c3)nc2c1.O=C(O)C(F)(F)F` [TCMDC-132973]: the “% Inhibition” value was -12.58%.
